Reference: ChEMBL document CHEMBL3988442, “University of Dundee, Small-Polar-MMV Screening Library” (2021)

Tests used:
[1] = biological target: T1, Aspartate--tRNA(Asp/Asn) ligase (Mycobacterium tuberculosis (strain ATCC 25618 / H37Rv)) (UniProt P9WFW3); experiment: Assay for Asp RNA synthetase-1 from Mycobacterium tuberculosis; assay type: functional; parameters: scale not given: direction of the effect not stated beside the values; conditions: 30 µM; note: in the data most compounds retested in dose-response had high values
T1 sequence (whole entry): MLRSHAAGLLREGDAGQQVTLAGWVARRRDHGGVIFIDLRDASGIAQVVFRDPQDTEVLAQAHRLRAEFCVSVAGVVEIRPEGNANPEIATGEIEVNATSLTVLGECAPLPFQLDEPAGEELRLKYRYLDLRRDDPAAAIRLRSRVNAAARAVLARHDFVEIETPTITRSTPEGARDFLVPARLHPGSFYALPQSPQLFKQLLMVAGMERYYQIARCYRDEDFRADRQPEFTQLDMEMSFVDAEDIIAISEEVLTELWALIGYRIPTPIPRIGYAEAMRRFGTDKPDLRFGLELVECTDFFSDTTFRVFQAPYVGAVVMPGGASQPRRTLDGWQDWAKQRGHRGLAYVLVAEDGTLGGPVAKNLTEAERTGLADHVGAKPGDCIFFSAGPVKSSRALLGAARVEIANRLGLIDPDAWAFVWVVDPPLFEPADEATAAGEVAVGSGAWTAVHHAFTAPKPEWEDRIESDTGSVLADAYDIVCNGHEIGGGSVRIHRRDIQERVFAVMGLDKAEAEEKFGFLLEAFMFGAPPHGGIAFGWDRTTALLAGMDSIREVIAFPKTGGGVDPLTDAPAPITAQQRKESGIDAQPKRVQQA

[2] = biological target: Shiga toxin 2 (Escherichia coli O157:H7) (UniProt P09385+P09386); experiment: E. coli 0.157:H7 Shiga Toxin SOP - stx2 screening assay; assay type: functional; parameters: scale not given: direction of the effect not stated beside the values; conditions: 30 µM

Compound	Percent Effect [1]	Percent Effect [2]
CSCCCNC(=O)Nc1cccc(-c2nccn2C)c1	-3.93%	-93.1%
CC(NC1(CNC(=O)CC(C)(C)C)CCOCC1)c1ccccc1 (stereo not given)	9.41%	20.8%
CCN(Cc1ccc2c(c1)OCCO2)C(=O)NCc1cc[nH]n1	3.66%	27.9%
Cc1ccc2c(n1)N(CCn1cccn1)CCN(C(=O)CC1CC1)C2	-3.03%	2.2%
O=C(NCc1nnc2n1CCC2)N(Cc1ccco1)C1CC1	1.06%	-5.54%
Cc1cccc(CN2C[C@@H]3COC[C@]3(CNC(=O)N3CCCC3)C2)n1	2.42%	11.4%
CC(=O)NCC1CCN(C(=O)c2csc(-c3ccc(C)cc3C)n2)CC1	5.3%	14%
O=S(=O)(c1ccccc1)N1CCCN(CCCn2ccnc2)CC1	-2.67%	-12.6%
CC(C)c1cc(CNC(=O)N2CCC(Cc3cnn(C)c3)C2)on1 (stereo not given)	-3.72%	11%
COc1ccc(OC)c(-c2nc(CN(C)Cc3nncn3C)c(C)o2)c1	5.61%	-20.1%
Cc1nc(C)c(CC(=O)N2C[C@H]3CC[C@@H]2CN(C(=O)N(C)C)C3)c(=O)[nH]1	0.0987%	-13.6%
CCCSCC(=O)NS(=O)(=O)c1ccc2c(c1)OCCO2	-3.99%	19.7%
Cc1nc(C2CCCN(C(=O)c3cnn(C(C)(C)C)c3)C2)no1 (stereo not given)	-4.47%	-34.6%
Cc1nc(CN2CCCC(CCNS(C)(=O)=O)C2)c[nH]1 (stereo not given)	-4.89%	13%
CCC(C)(NCC(=O)Nc1ccccc1)c1nc(C)cs1 (stereo not given)	1.93%	15.8%
Cc1ccc(C)c(NC(=O)c2n[nH]c(-n3cnnc3)n2)c1	-4.33%	-11.6%
COc1ccc(NC(C)C(=O)N2CCN(c3ncccn3)CC2)cn1 (stereo not given)	-4.63%	5.46%
Cc1ccc(N2CCCC(NCc3cscn3)C2)nn1 (stereo not given)	10.3%	15.1%
CC(=O)NCC(=O)N1CCN(CC2CC2)c2ncccc2C1	-4.63%	-0.0207%
CS(=O)(=O)NCC1CCCN(C(=O)COCC(F)(F)F)C1 (stereo not given)	-4.43%	-24%
Cn1nc2c(cc1=O)CN(CC(=O)Nc1ccc(Cl)cn1)CC2	48.3%	-4.57%
O=C(O)CCc1cc2n(n1)CCCN(C(=O)c1ccc3cc[nH]c3c1)C2	-1.19%	-1.98%
Cc1cc(C[C@@H]2CCC[C@H]2NCc2cc(C)c(O)c(C)c2)on1	2.31%	-2.65%

Compound	Percent Effect [1]	Percent Effect [2]
CC(=O)c1c(F)cccc1N1CCC(CS(N)(=O)=O)CC1	-3.49%	-2.68%
CCN(CC)C(=O)c1cc(C2CCCN2C)ccn1 (stereo not given)	4.39%	1.51%
Cc1ccc(F)cc1C(=O)N1C[C@@H](CN2CCOCC2)[C@@H](CO)C1	-3.12%	19.3%
COc1ccccc1OCC(=O)NS(=O)(=O)c1ccccc1F	0.814%	-7.18%
CC(O)CN(CC(=O)NC(=O)NCC(F)(F)F)c1ccccc1 (stereo not given)	-7.32%	29.2%
Cn1cccc1C(=O)N1CCC2(CC1)CN(c1ccccn1)CCO2	7.46%	-7.72%
CC(C)Oc1cccc(C(=O)C2CCCN(C(=O)c3ncn[nH]3)C2)c1 (stereo not given)	0.948%	-0.343%
CCC(CNC(=O)c1ccc(=O)[nH]n1)N1CCc2ccccc2C1 (stereo not given)	2.11%	-11.6%
c1nc2n(n1)CC(NCc1nc(-c3ccsc3)no1)CC2 (stereo not given)	4.69%	10.5%
CCOCCNc1nc(C2CCCC2)nc2c1cnn2C	5.12%	1.57%
Cn1ncc2c(=O)[nH]c(CN3CCCC3c3cccs3)nc21 (stereo not given)	-0.799%	3.97%
Cc1nc(CN2CCCC(N(C)Cc3c(C)noc3C)C2)no1 (stereo not given)	-5.45%	18.6%
CCOc1cc(C(=O)N2CCCC(c3cc(C(N)=O)[nH]n3)C2)ccn1 (stereo not given)	-1.21%	25.9%
Cc1occc1C(=O)N1CCC2(CCN(Cc3nccs3)C2)CC1	0.208%	-15.8%
Cc1nn(C)c(Cl)c1CNCc1ccc(OCC(N)=O)cc1	-2.25%	-17.5%
CCOc1ncccc1C(=O)N1CCCC1c1c(C)nn(C)c1OC (stereo not given)	-0.602%	-8.49%
O=C1CC(c2cccs2)c2snc(C(=O)O)c2N1 (stereo not given)	-3.23%	-4.3%
CSc1ccc(Cl)c(C(=O)N2CCCC(CNS(C)(=O)=O)C2)c1 (stereo not given)	2.82%	-37.8%
c1cnc(N2CCC3(COCc4cnc(-c5cccnc5)nc43)C2)nc1 (stereo not given)	2.15%	-3.56%
CN(C)Cc1nnc(C2CCN(c3nccc(N)n3)CC2)n1C1CC1	2.12%	-41.2%
Cc1nnc(CN2CCN(CCOc3ccccc3C#N)CC2)n1C	3.6%	3.89%
Cc1ccc2cc(C3(O)CCN(C(=O)CN4CCCC4)CC3)ccc2n1	1.48%	-47.1%
